# Gli-Sufu block – Gli-Sufu pathway antagonists, primary screen, luciferase luminescence, Sufu-KO-LIGHT cells, uHTS; Sufu-KO-LIGHT fibroblasts, Gli luciferase reporter luminescence; inhibition, % at 5 µM; 340,000 tested, 0.74% active;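 active = inhibition above about 55%, limit read from the data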;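 note: 0% = DMSO-treated cells and 100% = wells with medium but no cells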
# TAG inh – inhibitors of triacylglycerol accumulation, primary screen, cell-based, uHTS, fluorescence, H9c2; H9c2 cells, Nile Red lipid (TAG) fluorescence; cells loaded with 200 µM oleic acid; inhibition, % at 12.5 µM; 230,000 tested, 0.66% active;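 active = pattern-corrected inhibition of lipid staining of at least 50% with the nuclear-stain viability signal not falling by more than 50%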;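 note: 0% = DMSO wells and 100% = triacsin C control wells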
# aSyn UTR inh – MLPCN primary screen, SNCA 5' untranslated region; alpha-synuclein 5'UTR reporter, inhibitor activity; inhibition, % (tested at 7.5 µM); 300,000 tested, 0.82% active; in the data active = inhibition above about 60%; inconclusive = no clear call, values can overlap the other calls;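 note: H4 neuroglioblastoma cells stably carrying SNCA 5'UTR luciferase fusion; 0% = DMSO wells and 100% = positive control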
# Shn3 inh set2 – reduction of Shn3 3'UTR firefly luciferase signal, primary screen, Schnurri-3 inhibitor project, cell-based, Clone20 osteoblasts, set 2; Clone20 osteoblast Shn3 3'UTR firefly luciferase, 24 h; 360,000 tested, 0.52% active; AID 588674, 2011; inhibition, % at 12.5 µM;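 active = mean inhibition of at least 75% with every replicate also reaching 75%; inconclusive = mean inhibition at least 75% but some replicate below; inactive = mean inhibition below 75%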;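 note: 0% = median of neutral control wells and 100% = pilot-screen positive control compound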
# 697 NFkB inh – inhibitors of PMA/ionomycin-induced NF-kB reporter, 697 cells, primary screen, B-cell NF-kB inhibitor project, cell-based, luminescence, uHTS; 697 B-cell NF-kB luciferase reporter, 16 h; inhibition, % at 4 µM; 330,000 tested, 0.33% active; in the data active = inhibition above about 35%
# Jurkat NFkB inh – inhibitors of induced NF-kB luciferase reporter, primary screen, TCR NF-kB activation inhibitor project, cell-based, luminescence, uHTS; 330,000 tested, 0.53% active; Jurkat, PMA/ionomycin-induced NF-kB luciferase reporter; inhibition, % at 4 µM; in the data active = inhibition above about 50%
# 697 NFkB conf – PMA/ionomycin-induced NF-kB reporter inhibitors, 697 retest, confirmation, B-cell NF-kB inhibitor project, cell-based, luminescence, single concentration | shares compounds with 697 NFkB inh | 697 B-cell NF-kB luciferase, 16 h | inhibition, % at 4 µM | 2,000 tested, 35% active | AID 449746, 2010; in the data active = inhibition mostly above about 28%, no sharp cut-off; inactive = mostly below about 22%
# * hit, by the source's call; i = inactive; ? = inconclusive; · = no result given. Rows were chosen to be rich in hits. Some 2.3% of all compounds tested hit in one or more screens of this group.
SMILES,Gli-Sufu block,TAG inh,aSyn UTR inh,Shn3 inh set2,697 NFkB inh,Jurkat NFkB inh,697 NFkB conf
CCCOc1ccc(N2C(=O)CC(N(O)c3ccccc3)C2=O)cc1 (stereo not drawn),5,13,-77,-16,-62,-11,·
N=c1c(C(=O)NC2CCCC2)cc2c(=O)n3ccccc3nc2n1CCN1CCOCC1,-46,15,-14,·,49*,2,50*
CCC(=O)Nc1ccc(S(=O)(=O)Nc2cc(C)on2)cc1,-2,·,3,-12,5,8,·
Cc1cccc(/C(N)=N/OC(=O)c2ccc3c(c2)OCO3)c1,-88,-6,-116,-28,-295,-134,-238
CC(=O)Nc1ccc(Nc2nc(-c3sc(NC(C)=O)nc3C)cs2)cc1,-22,29,2,9,41*,22,26*
CCn1c(SCC(N)=O)nnc1-c1cc2c(C)nn(-c3ccccc3)c2s1,10,·,25,13,21,-9,·
CCN(C(=O)CSc1nc2nc(C)cc(C)n2n1)c1ccccc1,-8,·,15,6,-2,2,·
CCOc1ccccc1NC(=O)C(=O)N/N=C/c1ccc([N+](=O)[O-])cc1,36,1,-16,-11,39*,2,20
C/C(Cc1ccccc1)=N\NC(=O)c1ccccn1,23,-7,-67,-4,9,-2,·
COc1ccc(C2=Nn3c(nnc3-c3ccccc3F)SC2)cc1OC1CCCC1,-28,-2,·,8,i,22,i
CCOc1ccc(NC(=O)CCCc2cc(-c3ccc(OCC)cc3)on2)cc1,8,29,35,12,40*,-16,40*
CCCCCOc1ccc(NC(=O)C(=O)NCCCn2ccnc2)cc1,27,11,63*,59,48*,11,53*
CCCCCn1c(=O)[nH]c2cc(C(=O)NCc3ccc4c(c3)OCO4)ccc2c1=O,12,-20,0,-7,14,7,·
O=C(NCCN1CCOCC1)c1cc(S(=O)(=O)Nc2ccccc2F)c(Cl)cc1Cl,4,-3,-3,-18,10,-5,·
Cc1nnc2sc(SCc3ccc(Br)cc3)nn2c1=O,-6,0,-23,-22,37*,-5,13
O=C(Nc1cccc(S(=O)(=O)c2cccc(NC(=O)C3CC3)c2)c1)C1CC1,25,·,17,62,-36,10,·
O=C(c1cccc(NC2=NC3CS(=O)(=O)CC3S2)c1)N1CCN(c2cccc(Cl)c2)CC1 (stereo not drawn),-4,2,-11,-19,4,4,·
Cc1ccccc1C(=O)N/N=C/c1cccc2ccccc12,-20,·,-72,-41,-8,-9,·
CC#CC[N+](C)(C)CCCCCCCC,21,-25,5,·,-10,16,·
CCN1CCN(CCNC(=O)C2CCCN(Cc3nc(-c4cccc(Cl)c4)oc3C)C2)CC1 (stereo not drawn),19,-19,-12,28,-18,9,·
O=C(CCc1nnc2ccc(N3CCC4(CC3)OCCO4)nn12)NCc1ccc(F)cc1,5,·,1,-5,-15,20,·
COC(=O)c1ccc2nc(-c3cccc(Br)c3)c(Cc3ccsc3)n2c1,·,·,·,-14,·,·,·
COc1ccc(/C=N/N=C2/NC(=O)C(CC(=O)O)S2)cc1OS(=O)(=O)c1ccccc1 (stereo not drawn),25,-1,3,-19,22,15,·
O=C(Nc1cccc(S(=O)(=O)N2CCCCC2)c1)c1ccccn1,-8,-29,-1,-7,-9,-11,·
Cc1ccc(C(=O)Nc2ccc3ccccc3c2)cc1,-166,-14,66*,53,-368,-112,-447
SMILES,Gli-Sufu block,TAG inh,aSyn UTR inh,Shn3 inh set2,697 NFkB inh,Jurkat NFkB inh,697 NFkB conf
Fc1ccc(-c2nn(-c3ccccc3)cc2CNCc2ccccc2)cc1,9,·,4,-2,21,9,·
CC1C(=O)N2CCCc3cc(NC(=O)c4ccccc4Br)cc1c32 (stereo not drawn),5,17,9,1,41*,17,23
CC1=Nc2ccccc2/C1=C/c1nc(-c2ccc(C)s2)oc1O,-4,-10,-2,-26,5,-1,·
Clc1ccc(SCc2cc(-c3ccccc3)on2)cc1,-11,12,-75,-17,29,-1,·
CC(=O)n1nc(-c2ccccc2)nc1NCc1ccc(N(C)C)cc1,-49,-11,-131,-41,-29,-104,·
COc1cc(C2c3cc4c(cc3OC(N3CCCC3)C2C)OCO4)cc(OC)c1O (stereo not drawn),18,3,·,-9,·,·,·
CC(=O)N1CCN(CC(=O)Nc2ccc(Cl)c(S(=O)(=O)N(C)C)c2)CC1,-4,2,19,4,6,0,·
Cc1ccc(C(=O)NC(=O)CSc2nnc(C)s2)cc1,4,8,-12,10,11,13,·
Cc1ccc(C(=O)N2N=C(CC(C)C)CC2(O)C(F)(F)F)o1 (stereo not drawn),-6,-17,0,1,12,1,·
Cc1cccc(C(=O)n2c(=S)nc3cc(C)ccn32)c1,-85,4,-60,16,-367,-132,-349
Cc1ccc(-c2n[nH]c(=S)n2/N=C/c2c(C)nn(-c3ccccc3)c2C)cc1,3,·,33,4,4,7,·
Cc1cc(C)c(S(=O)(=O)N2CCCCC2CCNC(=O)C(=O)NC2CC2)c(C)c1 (stereo not drawn),2,-27,-43,63,i,-80,i
COc1cc2c(cc1C1NC(=S)NC(C)=C1C(N)=O)CCCC2 (stereo not drawn),42,33,6,-32,43*,-22,1
Cc1occc1-c1nnc(SCC(=O)c2c(N)n(Cc3ccccc3)c(=O)n(C)c2=O)n1C,6,-8,10,0,0,3,·
CC(C)(C)SCCNC(=O)c1ccccc1,-49,17,-117,-63,-27,-38,·
Cc1ccn2c(C(=O)c3ccc(Cl)cc3)cnc2c1,-85,11,-81,-4,-259,-147,-145
c1csc(C(c2nnnn2C2CCCCC2)N2CCCC3(CCCCC3)C2)c1 (stereo not drawn),14,9,1,36,2,3,·
Cc1cccc2cc(/C=N/Nc3ccc(C(=O)O)cc3)c(Cl)nc12,-134,21,-197,-49,-309,-76,-247
C/C=C(/C)C(=O)OC1c2c(ccc3ccc(=O)oc23)OC(C)(C)C1OC(C)=O (stereo not drawn),7,-8,-11,18,9,5,·
Cc1ccc(-c2csc(NCCn3c(-c4ccncc4)nc4cc(C(F)(F)F)ccc43)n2)cc1,-2,-18,·,-11,10,16,·
Cc1cccc(NC(=O)/C(C#N)=C/c2cn(CC(=O)NCc3ccco3)c3ccccc23)c1,-2,·,·,9,·,·,·
